This passage reports Potency and activation results from PubChem BioAssay (NCATS).

Where “and” joins values, the source holds several entries; their conditions need not be identical. Identical values can stand only once. Inconclusive results are not listed. Some compounds were tested as several samples or in several runs, with calls that do not always agree. Calls of active or inactive are those of the source. Calls follow the shape of the dose curve; as a rule, active = well fitted activation curve with a large enough effect; inconclusive = small, poorly fitted or top-dose-only effect; inactive = no such curve, though single readings can be large or run the other way.
Potency is read from the fitted curve at half-maximal effect.

Cellular tumor antigen p53 (Homo sapiens), sequence (P04637 whole entry, looked up): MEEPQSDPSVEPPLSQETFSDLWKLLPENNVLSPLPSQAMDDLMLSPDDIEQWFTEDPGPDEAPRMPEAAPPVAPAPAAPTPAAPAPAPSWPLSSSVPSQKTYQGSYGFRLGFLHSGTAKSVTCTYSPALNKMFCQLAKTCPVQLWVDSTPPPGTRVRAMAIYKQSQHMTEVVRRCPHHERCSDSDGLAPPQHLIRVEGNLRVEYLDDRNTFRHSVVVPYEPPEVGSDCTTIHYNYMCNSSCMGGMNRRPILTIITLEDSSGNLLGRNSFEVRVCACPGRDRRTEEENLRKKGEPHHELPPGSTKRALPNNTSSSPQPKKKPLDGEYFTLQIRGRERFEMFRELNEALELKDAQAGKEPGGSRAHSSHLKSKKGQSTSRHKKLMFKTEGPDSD

The experiment concerns the target Cellular tumor antigen p53 (Homo sapiens) (UniProt P04637). The experiment in a line: Primary qHTS for small molecule compounds that upregulate eGFP-tagged delta133p53alpha (in N-terminal) cells. (AID 2060322). Also: nearly all actives have a fitted effect of over 75% in size.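 As to activation: cells pre-induced with doxycycline then dosed without doxycycline; series mostly up to about 56 µM; 0% = DMSO vehicle and 100% = reference activator.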 Conditions: NCI-H358 eGFP-delta133p53alpha fluorescence, 24 h; activation: hits give high values. An excerpt: Assay Development and Screening Technology
National Center for Advancing Translational Sciences (NCATS),
National Institute of Health (NIH), Rockville, Maryland
Cellular senescence (CS) is one of the hallmarks of aging and age-related diseases. Senescent cells are characterized by an irreversible growth arrest, an increase in senescence-associated beta-galactosidase (SA-beta-gal) activity and p16INK4a expression, an activation of the DNA damage response pathways, and the emergence of a senescence-associated secretory phenotype (SASP).
Delta133p53alpha, a human/primate-specific p53 protein isoform, delays or inhibits the induction of CS and SASP in various types of human cells, including progeria-derived fibroblasts, primary normal astrocytes, and CD8+ T lymphocytes. Induction of delta133p53alpha with small molecule compounds may provide therapeutic opportunities for inhibition of senescence/SASP-associated pathologies in progeria syndromes, astrocyte-mediated neuroprotection in neurodegenerative diseases, and possibly prevention and treatment of a wider range of senescence- and aging-associated diseases.
Here we report the development and validation of a cell-based quantitative high throughput screening (qHTS) assay in 1,536-well format. This qHTS assay uses the NCI-H358 cell line with doxycycline-inducible expression of enhanced green fluorescent protein (eGFP)-tagged delta133p53alpha, which allows efficient and highly quantitative measurement of the protein levels.
PROTOCOL TABLE (as described by Inglese J, Shamu CE and Guy RK. 2007)
SEQUENCE No. (e.g., 1, 2, 3, etc.); […] (e.g., Cells, Incubation, Reagent, etc.); VALUE; DESCRIPTION.
1; Cells; 4uL; 800 doxycycline treated cells / well in doxycycline-free media, 1536-well black, clear-bottom low base Aurora microplates.
2; Compounds; 23 nL; Kalypsis pin tool (Wako) equipped with 1536-well pin heads, 5-azacytidine positive control.
3; Incubation; 24 hr; 37C, 5% CO2; 95% relative humidity.
4; Aspiration; 1x; BioTek EL406 washer dispenser (Agilent).
5; Fixing; 3.5% paraformaldehyde, BioTek EL406 washer dispenser (Agilent).
6; Washing; 1x PBS; BioTek EL406 washer dispenser (Agilent).
7; Nuclei staining; 1:1000 dilution of Hoechst 33342 (Thermofisher), BioTek EL406 washer dispenser (Agilent).
8; Incubation; 20 min; in the dark at room temperature.
9; Washing; 2x, 1x PBS (ThermoFisher), BioTek EL406 washer dispenser (Agilent).
10; Reagent; 10 uL; 1x PBS per well, sealed with clear adhesive tape.
NOTES (numbers refer to sequence numbers above).
1. NCI-H358 cells expressing eGFP-tagged delta133p53alpha were grown in T75 culture flasks and treated with doxycycline for 24h, at 10 ng/ml for eGFP-D133p53a cells (N-terminal cell) and 100 ng/ml for D133p53a-eGFP cells (C-terminal cells). Cells were trypsinized, counted using a Counted 3 Automated Cell Counter (Thermo Fisher), and diluted to a concentration of 200,000 cells/ml. A Multidrop Combi Reagent Dispenser (ThermoFisher) was used to dispense 800 cells/well in […] of doxycycline-free media, into 1536-well black/clear bottom low base plates (AuroraMicroplates).
2. After plating cells, 23 nl of compound library, DMSO vehicle control or positive control (5-azacytidine) were transferred by Pin Tool (Wako). The plate map layout was the same for each plate: (column 1) non-doxycycline treated cells + DMSO vehicle control; (column 2) doxycycline treated cells + DMSO vehicle control baseline; (column 3) doxycycline treated cells + positive control 57.5 uM final concentration 5-azacytidine; (column 4) doxycycline treated cells + serial dilution of 5-azacytidine, 16-point 1:2 titration spanning 1.8 nM to […] final concentration; (columns 5-48) doxycycline treated cells + titration of library compounds.
3. Cells were incubated at 37 °C, 5 % CO2, 95% RH with breathable metal lid for 24h.
4-10. […] After two washes, 10 ul of 1X PBS (Thermo Fisher) was dispensed to each well. Clear adhesive plate seals (VWR) were applied and plates stored at 4 °C.
11. […]
Consider `Nc1ncn([C@@H]2O[C@H](CO)[C@@H](O)[C@H]2O)c(=O)n1`, for which the Potency was 1.69 µM (active).
As for `CCC1(O)CC2CN(CCc3c([nH]c4ccccc34)[C@@](C(=O)OC)(c3cc4c(cc3OC)N(C=O)C3[C@]45CCN4CC=C[C@@](CC)([C@@H](OC(C)=O)[C@]3(O)C(=O)OC)[C@H]45)C2)C1` (some centres undefined), the activation was 32.1% (inactive).
Same read-out and setting: in the case of `NS(=O)(=O)c1cc2c(cc1Cl)NCNS2(=O)=O` it was -8.47% (inactive) and 26.3% (inactive) and -35.3% (inactive); in that of `C/C(=C/CO)CC[C@@H]1[C@@](C)(O)CCC2C(C)(C)CCC[C@]21C` (some centres undefined), -7.14% (inactive).
As to `CC(O)/C=C/C1(O)C(C)C(O)C(O[C@@H]2O[C@H](CO)[C@@H](O)[C@H](O)[C@H]2O)CC1(C)C` (some centres undefined), the activation is -14.3% (inactive).
Same read-out and setting: the figure for `C=C1C(O)CC2C(C(=O)O)=COC(O[C@@H]3O[C@H](COC(=O)c4ccc(O)cc4)[C@@H](O)[C@H](O)[C@H]3O)C12` (some centres undefined) is -6.11% (inactive); for `C=CC1C(OC2OC(CO)C(O)C(O)C2O)OC=C(C(=O)OC)C1CC1CC(=O)CC(CCc2ccc(O)cc2)O1` (centres undefined) it is 19.6% (inactive).
Consider `CC(C)(C)c1nnc(NS(=O)(=O)c2ccc(N)cc2)s1`, for which the activation is -16.7% (inactive).
The same measure, in the same setting: in the case of `Cc1cccc(C)c1NC(=O)CC12CCCN1CCC2` it was 5.86% (inactive).
Regarding `CCC(C)(C)C1CCc2c(sc(NC(=O)c3ccc(Br)cc3)c2C#N)C1` (centres undefined), the activation was -0.333% (inactive).
Regarding `Nc1nc(Cl)nc2c1ncn2[C@H]1C[C@H](O)[C@@H](CO)O1`, the activation was 24.5% (inactive).
Still for that read-out and setting: the figure for `CC1(C)CC[C@]2(C(=O)O[C@@H]3O[C@H](CO)[C@@H](O)[C@H](O)[C@H]3O)CC[C@]3(C)C(=CCC4[C@@]5(C)C[C@@H](O)[C@H](O)[C@](C)(C(=O)O)C5CC[C@]43C)C2C1O` (some centres undefined) is -2.68% (inactive); for `COC(=O)CCCCC(CCSS/C(CCO)=C(\C)N(C=O)Cc1cnc(C)nc1N)SC(C)=O` (centres undefined) it is 10% (inactive).
Still for that read-out and setting: in the case of `CC1C(=O)CC2C3CCC(C(=O)O)C12CC3(C)CO` (centres undefined) it was 9.92% (inactive); in that of `CC(C)(C)c1cc(C(C)(C)C)c(NC(=O)c2c[nH]c3ccccc3c2=O)cc1O`, 27.3% (inactive).
The same measure, in the same setting: in the case of `CNCCc1cnc(CCC(c2ccccc2)c2ccccc2)[nH]1` it was -38.1% (inactive).
In the case of `CC(C)Oc1ccc(-c2nc(-c3cccc4c3CCC4NCCC(=O)O)no2)cc1C#N` (centres undefined), the activation was 0% (inactive).
With `CCC(C)N(C)C(=O)c1cc2ccccc2c(-c2ccccc2Cl)n1` (centres undefined), the activation was 12.4% (inactive) and -31.8% (inactive).
Same read-out and setting: in the case of `CNc1ncnc2c1ncn2[C@H]1C[C@H](OP(=O)(O)O)[C@@H](COP(=O)(O)O)O1` it was 3.4% (inactive).
In the case of `Cc1nc(N)ncc1-c1nc(N2CCOCC2)c2sc(C(C)(C)O)cc2n1`, the activation was 9.3% (inactive).
As for `CO[C@@H](Cc1ccc(OCCc2nc(-c3ccccc3)oc2C)c2ccsc12)C(=O)O`, the activation was -6.25% (inactive).
Still for that read-out and setting: the figure for `Cc1ccc2c(Br)cc(Br)c(O)c2n1` is -18.4% (inactive).
For the compound `CCCOc1ccc(C(=O)OCCN(CC)CC)cc1N`, the Potency was 24.3 µM (active) and the activation was 9.6% (inactive).
As for `O=S(=O)(NC1CCC(c2cc(F)ccc2F)(S(=O)(=O)c2ccc(Cl)cc2)CC1)C(F)(F)F` (centres undefined), the activation is -16.2% (inactive).
Consider `COC(=O)C1=C(C)NC(C)=C(C(=O)OC(C)(C)CN(C)CCC(c2ccccc2)c2ccccc2)C1c1cccc([N+](=O)[O-])c1` (centres undefined), for which the activation is 17.5% (inactive).
Still for that read-out and setting: the figure for `CNC(=O)c1ccc2c(C(=Nc3cccc(CN(C)C)c3)c3ccccc3)c(O)[nH]c2c1` is -0.477% (inactive); for `COc1ccc(CN2CCN(C(c3ccc(F)cc3)c3ccc(F)cc3)CC2)c(OC)c1OC` it is -1.69% (inactive) and -6.68% (inactive).
The same measure, in the same setting: in the case of `CC(=O)O[C@@H]1C(O)C[C@@]2(C)C(CC[C@@H](C)C23Cc2c(O)cc4c(c2O3)CNC4=O)C1(C)C` (some centres undefined) it was -14.5% (inactive); in that of `CCn1cc(-c2cccc(C(F)(F)F)c2)c2sc(C(N)=NC3CCS(=O)(=O)CC3)cc2c1=O`, 12.3% (inactive); in that of `NS(=O)(=O)c1cccc2c1c([N+](=O)[O-])cc1nc(O)c(O)nc12`, -8.06% (inactive).
The same measure, in the same setting: in the case of `Fc1ccc2c(CCNCc3cccc(OCC(F)(F)C(F)F)c3)c[nH]c2c1` it was 3.34% (inactive); in that of `CN(C)CCCN1c2ccccc2Sc2ccc(C(F)(F)F)cc21`, 25.1% (inactive) and 58.3% (inactive); in that of `O=C(O)c1ccc(OCCN2CCCCC2)cc1`, -14.1% (inactive).
In the case of `C[C@]12C=CC(=O)N[C@@H]1CC[C@H]1[C@H]3CC[C@@H](C(=O)Nc4cc(C(F)(F)F)ccc4C(F)(F)F)[C@@]3(C)CC[C@@H]12`, the activation is 9.28% (inactive).
Same read-out and setting: in the case of `Cc1cc(C)c(S(=O)(=O)n2cc(C)cc2C)c(C)c1` it was 5.73% (inactive); in that of `O=C(O)Cc1cn([C@@H]2O[C@H](CO)[C@@H](O)[C@H](O)[C@H]2O[C@@H]2O[C@H](CO)[C@@H](O)[C@H](O)[C@H]2O)c2ccccc12`, 3.82% (inactive); in that of `CC(=O)O[C@H]1Cc2ccccc2N(C(N)=O)c2ccccc21`, 5.86% (inactive).
On to `COc1cc(O)c(C(=O)CCc2ccc(O)cc2)c(O[C@@H]2O[C@H](CO)[C@@H](O)[C@H](O)[C@H]2O)c1`, for which the Potency is 7.38 µM (active).
